We go through 12 compounds from PubChem BioAssay (Tox21).

Assay [1] is described as follows: qHTS assay to identify small molecule antagonists of the retinoid acid receptor (RAR) signaling pathway - cell viability counter screen (AID 1159551). Note: nearly all actives have a fitted effect of over 35% in size. Note: potency is the fitted concentration of half-maximal effect. An outline of the steps: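 C3RL4 cells were seeded overnight at 37 C, then treated with compounds plus 1 uM (final) retinol for 6 h at 37 C. Viability was read as ATP by CellTiter-Glo luminescence after 30 min at room temperature.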

The nature of assay [2]: qHTS assay to identify small molecule antagonists of the retinoic acid receptor (RAR) signaling pathway (AID 1159552; note: nearly all actives have a fitted effect of over 50% in size; note: potency is the fitted concentration of half-maximal effect). An outline of the steps: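 Luminescent RARE reporter read-out in C3RL4 cells: 6 hr co-treatment at 37 C of test compounds with retinol at 1 uM final. Cells plated overnight beforehand; luciferase reagent incubated 30 min at room temperature before reading.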

The target in assay [3] is Luciferin 4-monooxygenase (Photinus pyralis) (UniProt P08659). In words: qHTS assay to identify small molecule inhibitors of firefly luciferase (AID 1224835). Note: nearly all actives have a fitted effect of over 25% in size. Note: potency is the fitted concentration of half-maximal effect. An outline of the steps: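 Quantitative HTS format; KM concentrations of both substrates. Purified P. pyralis FLuc activity quantified from luminescence images.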
Sequence of Luciferin 4-monooxygenase (Photinus pyralis) (P08659 whole entry, looked up): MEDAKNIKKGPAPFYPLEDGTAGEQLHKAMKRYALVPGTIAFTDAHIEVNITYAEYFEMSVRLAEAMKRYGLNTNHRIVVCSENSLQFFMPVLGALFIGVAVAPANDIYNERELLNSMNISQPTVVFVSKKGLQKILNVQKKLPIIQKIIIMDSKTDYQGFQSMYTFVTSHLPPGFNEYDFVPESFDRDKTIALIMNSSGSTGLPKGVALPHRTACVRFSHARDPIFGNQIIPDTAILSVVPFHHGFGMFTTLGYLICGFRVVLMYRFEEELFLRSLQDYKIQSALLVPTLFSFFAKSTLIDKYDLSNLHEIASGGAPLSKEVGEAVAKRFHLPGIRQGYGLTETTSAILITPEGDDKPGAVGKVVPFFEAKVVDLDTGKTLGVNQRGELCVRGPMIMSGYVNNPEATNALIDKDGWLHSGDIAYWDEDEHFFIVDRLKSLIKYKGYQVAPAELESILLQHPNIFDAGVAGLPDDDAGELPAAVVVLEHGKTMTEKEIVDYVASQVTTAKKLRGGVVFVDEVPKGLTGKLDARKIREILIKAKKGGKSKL
Background: In qHTS, concentration-response curves come from the screen itself.

A short description of assay [4]: qHTS assay to identify small molecule agonists of the constitutive androstane receptor (CAR) signaling pathway - cell viability counter screen (AID 1224836). Note: nearly all actives have a fitted effect of over 45% in size. Note: potency is the fitted concentration of half-maximal effect. An outline of the steps:
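Cell viability multiplexed with the CAR agonist screen: CellTiter-Fluor fluorescence after 23 hr at 37 C. HepG2-CYP2B6-hCAR cells got compounds at 15 concentrations with PK11195 at 0.75 uM final.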

A short description of assay [5]: qHTS assay to identify small molecule antagonists of the constitutive androstane receptor (CAR) signaling pathway - cell viability counter screen (AID 1224837). Note: nearly all actives have a fitted effect of over 45% in size. Note: potency is the fitted concentration of half-maximal effect. An outline of the steps:
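HepG2 cells stably expressing hCAR and a CYP2B6-2.2kb reporter were plated and pre-incubated 4 hr at 37 C/5% CO2, then given compounds at 15 concentrations plus 50 nM CITCO (final). After 23 hr, viability was read by CellTiter-Fluor fluorescence.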

Assay [6] deals with Nuclear receptor subfamily 1 group I member 3 (Homo sapiens) (UniProt Q14994). In words: qHTS assay to identify small molecule antagonists of the constitutive androstane receptor (CAR) signaling pathway (AID 1224838). Note: nearly all actives have a fitted effect of over 40% in size. Note: potency is the fitted concentration of half-maximal effect. An outline of the steps:
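HepG2 cells stably co-transfected with hCAR and a CYP2B6-2.2kb luciferase reporter were seeded 4 h before compound addition at 15 concentrations. Cells were stimulated with 50 nM CITCO (final) for 24 h at 37 C; luciferase luminescence was then read.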

Assay [7] shares this target. In words: qHTS assay to identify small molecule agonists of the constitutive androstane receptor (CAR) signaling pathway (AID 1224839).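 Note: HepG2 cells stably carrying human CAR and a CYP2B6 luciferase reporter; series mostly up to about 92 µM; nearly all actives have a fitted effect of over 15% in size.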 The gist of the method: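 Luminescent ONE-Glo read-out after 24 hr, 37 C exposure of double-stable HepG2-CYP2B6-hCAR reporter cells to a 15-point compound series, in the presence of 0.75 uM PK11195 (final).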
Assay [8] is described as follows: qHTS assay to identify small molecule antagonists of the estrogen related receptor signaling pathway with the pleiotropic PPARgamma coactivator (PGC) from Tox21 10K library - cell viability counter screen (AID 1224840; active = well fitted cell-killing curve with a large enough effect in the repeat runs, not every such curve was filed as active; note: nearly all actives have a fitted effect of over 40% in size; note: potency is the fitted concentration of half-maximal effect). An outline of the steps: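 PGC/ERR cells were seeded at 2,000 cells/well and left 6 hours at 37 C/5% CO2 before pin-tool addition of compounds in DMSO. After 17.5 hours at 37 C, CellTiter-Fluor was added and fluorescence read 30 minutes later.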

The target in assay [9] is Thyrotropin receptor (Homo sapiens) (UniProt P16473). In words: qHTS assay to identify small molecule agonists of the thyroid stimulating hormone receptor (TSHR) signaling pathway (AID 1224843; calls by dose curve; note: nearly all actives have a fitted effect of over 45% in size; note: potency is the fitted concentration of half-maximal effect). The gist of the method:
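Cell line HEK293 with TSHR; density 800/well. Exposure 30 min RT. Readout HTRF cAMP (cAMP-d2/anti-cAMP-cryptate), 1 h RT before reading.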

The nature of assay [10]: qHTS assay to identify small molecule agonists of the hypoxia (HIF-1) signaling pathway - cell viability counter screen (AID 1224844; calls by dose curve; note: nearly all actives have a fitted effect of over 50% in size; note: potency is the fitted concentration of half-maximal effect). An outline of the steps: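 HRE-bla ME-180 cells in medium with 0.5% dialyzed FBS were preincubated 5 hrs at 37C, exposed to compounds for 17 hrs, then viability was read as CellTiter-Glo luminescence after 30 min at room temperature, in the reporter wells.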

The nature of assay [11]: qHTS assay to identify small molecule agonists of H2AX (AID 1224845; active = well fitted activation curve with a large enough effect in the signal ratio in the repeat runs, not every such curve was filed as active; the % refers to the signal ratio; note: potency is the fitted concentration of half-maximal effect). An outline of the steps:
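Wild-type CHO-K1 cells plated overnight, then exposed 3 hr at 37C to compounds at 15 concentrations (0.76% DMSO). Lysed, then HTRF anti-pH2AX(S139)-cryptate/anti-H2AX-d2 detection after 24 hr at room temperature; emissions 665 and 620 nm.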

A short description of assay [12]: qHTS assay to identify small molecule antagonists of the estrogen related receptor (ERR) signaling pathway from Tox21 library - cell viability counter screen (AID 1224834). Note: nearly all actives have a fitted effect of over 30% in size. Note: potency is the fitted concentration of half-maximal effect. The gist of the method:
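ERR reporter cells were plated 6 h before compound addition, then exposed to test compounds in DMSO for 17.5 h at 37 C. Viability was read as CellTiter-Fluor fluorescence after a 30-minute incubation at 37 C.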

Assay [13] is described as follows: qHTS assay to identify small molecule antagonists of the estrogen related receptor signaling pathway with the pleiotropic PPARgamma coactivator (PGC) from Tox21 10K library (AID 1224841; call rule not given here; note: actives are mostly falling curves and most rising ones were filed inactive; nearly all actives have a fitted effect of over 50% in size; note: potency is the fitted concentration of half-maximal effect). The gist of the method:
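PGC/ERR reporter cells were seeded at 2,000 cells/well and held 6 hours at 37 C/5% CO2 before pin-tool addition of compounds in DMSO. After 18 hours at 37 C, One-Glo was added and luminescence read after 30 minutes at room temperature.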

Assay [14] is described as follows: qHTS assay to identify small molecule agonists of the estrogen related receptor signaling pathway with the pleiotropic PPARgamma coactivator (PGC) from Tox21 10K library (AID 1224842). Note: nearly all actives have a fitted effect of over 15% in size. An outline of the steps:
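PGC/ERR reporter cells (NTP line) were seeded 2,000 per well, rested 6 h at 37 C/5% CO2, then pin-dosed with compounds in DMSO for 18 h at 37 C; luciferase read by One-Glo luminescence after 30 min at room temperature.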

Records with an inconclusive call do not appear. Active and inactive are the calls of the source. Unless noted, calls come from the whole dose curve; as a rule, active = well fitted curve in the direction sought with a large enough effect in the repeat runs; inconclusive = weak or mixed curves; inactive = no such curve, though single readings can be large; an effect the other way counts as inactive or inconclusive.

Sequence of Nuclear receptor subfamily 1 group I member 3 (Homo sapiens) (Q14994 whole entry, looked up): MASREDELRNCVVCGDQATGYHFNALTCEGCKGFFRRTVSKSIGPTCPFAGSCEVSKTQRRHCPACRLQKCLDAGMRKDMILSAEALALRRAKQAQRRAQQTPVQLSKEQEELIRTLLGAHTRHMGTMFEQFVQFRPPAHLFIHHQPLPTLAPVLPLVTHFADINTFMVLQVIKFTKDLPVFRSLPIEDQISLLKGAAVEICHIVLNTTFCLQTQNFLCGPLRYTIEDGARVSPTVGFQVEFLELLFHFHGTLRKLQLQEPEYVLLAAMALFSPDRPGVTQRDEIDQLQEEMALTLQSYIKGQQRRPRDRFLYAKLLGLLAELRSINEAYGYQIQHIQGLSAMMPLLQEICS
Sequence of Thyrotropin receptor (Homo sapiens) (P16473 whole entry, looked up): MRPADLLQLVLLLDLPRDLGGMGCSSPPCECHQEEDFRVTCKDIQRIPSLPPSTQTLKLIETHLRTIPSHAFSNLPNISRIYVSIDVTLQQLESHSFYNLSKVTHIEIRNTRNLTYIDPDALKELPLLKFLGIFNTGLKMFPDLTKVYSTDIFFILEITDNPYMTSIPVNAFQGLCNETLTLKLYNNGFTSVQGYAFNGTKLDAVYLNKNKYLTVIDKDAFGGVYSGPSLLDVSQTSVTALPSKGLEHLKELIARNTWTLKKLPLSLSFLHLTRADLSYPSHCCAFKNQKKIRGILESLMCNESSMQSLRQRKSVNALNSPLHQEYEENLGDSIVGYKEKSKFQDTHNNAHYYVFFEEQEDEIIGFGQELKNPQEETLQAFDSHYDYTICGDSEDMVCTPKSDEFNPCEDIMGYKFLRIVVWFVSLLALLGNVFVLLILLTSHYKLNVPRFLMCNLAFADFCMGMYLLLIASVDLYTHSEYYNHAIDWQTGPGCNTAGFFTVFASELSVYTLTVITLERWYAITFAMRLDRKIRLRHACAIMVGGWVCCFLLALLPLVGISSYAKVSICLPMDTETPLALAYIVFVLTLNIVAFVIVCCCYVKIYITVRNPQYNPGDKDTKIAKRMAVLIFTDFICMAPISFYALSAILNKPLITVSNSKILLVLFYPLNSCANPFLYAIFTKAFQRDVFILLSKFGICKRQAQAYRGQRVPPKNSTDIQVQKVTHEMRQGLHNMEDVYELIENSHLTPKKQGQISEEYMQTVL

Regarding `NC(=O)CCl`, the Potency entry in assay [1], in assay [2], in [3], in [4], in [5] and in assay [6] was “inactive” throughout. Further, the Potency result in [7], in assay [8], in assay [9], in [10] and in assay [11] was “inactive” in each case.

On to `CC(C)C1CCC(Cc2ccc(Cl)cc2)C1(O)Cn1cncn1` (stereo not drawn), for which the Potency is 60.5 µM (active) in assay [1]; 42.8 µM (active) in assay [2]; 53.9 µM (active) in assay [12]; 15.2 µM (active) in [13]; 48.1 µM (active) in assay [9]; 54.4 µM (active) in assay [10]. In addition, the Potency entry in [3], in assay [7] and in [14] was “inactive” in each case.

With `Cc1ccc(C(=O)Cl)cc1`, the Potency result in assay [1], in assay [2], in assay [12], in assay [4], in assay [5] and in [6] was “inactive” in each case. Moreover, the Potency result in [7], in assay [8], in [13], in assay [14], in assay [9] and in [10] was “inactive” throughout.

Regarding `COc1ccc(OC)c(C=O)c1`, the Potency result in [1], in [2], in assay [3], in assay [4], in [5] and in assay [8] was “inactive” each time. The Potency entry in assay [10] and in assay [11] was “inactive” throughout.

As to `O=c1ssc(Cl)c1Cl`, the Potency in [1] is 68.6 µM (active); in [2] it was 61.1 µM (active); in [3] it was 17.8 µM (active); in assay [4], 61.1 µM (active); in [5], 54.5 µM (active); in [6], 54.5 µM (active). The Potency in assay [10] is 17.4 µM (active). Moreover, the Potency result in [7], in [14] and in assay [11] was “inactive” throughout.

`CCC[CH2][Sn]([CH2]CCC)([CH2]CCC)[O]C(=O)c1ccccc1`: the Potency in assay [1] was 4.86 µM (active); in assay [2], 0.686 µM (active); in assay [3] it was 35.6 µM (active); in assay [4] it was 0.77 µM (active); in assay [5] it was 1.22 µM (active); in [8], 1.22 µM (active). For the same compound, in assay [10], the Potency was 0.549 µM (active). For the same compound, the Potency result in [14] and in assay [9] was “inactive” in each case.

Regarding `S=C=Nc1cccc2ccccc12`, the Potency entry in [1], in assay [2], in assay [3], in assay [8] and in assay [14] was “inactive” each time. Moreover, the Potency in [4] is 67.9 µM (active); in assay [10] it was 48.5 µM (active).

In the case of `CC(=O)/C=C/c1ccc2c(c1)OCO2`, the Potency entry in [1], in [2], in assay [4], in assay [5], in assay [6] and in [7] was “inactive” throughout. In addition, the Potency entry in assay [14] and in assay [10] was “inactive” each time. The Potency in assay [3] was 45 µM (active).

As for `OC(Cc1ccccc1Cl)(Cn1cncn1)C1(Cl)CC1` (stereo not drawn), the Potency entry in assay [1], in assay [2], in assay [3], in assay [5], in assay [6] and in [8] was “inactive” each time. Besides, the Potency result in assay [14], in [9] and in [10] was “inactive” throughout. For the same compound, the Potency in assay [13] is 54.5 µM (active).

As for `c1ccc(OCC2CO2)cc1` (stereo not drawn), the Potency entry in assay [1], in assay [2], in assay [4], in assay [7], in assay [8] and in assay [9] was “inactive” throughout. The Potency entry in assay [10] and in assay [11] was “inactive” in each case.

Take `CCSC(C)CC1CC(=O)C(/C(CC)=N/OC/C=C/Cl)=C(O)C1` (stereo not drawn): the Potency result in assay [1], in assay [2], in assay [12], in assay [3], in [4] and in assay [8] was “inactive” throughout. The Potency entry in assay [14], in [9] and in assay [10] was “inactive” each time. For the same compound, the Potency in assay [13] was 2.11 µM (active).

Regarding `O=C(CCl)C(Cl)Cl`, the Potency result in [1], in assay [3], in [7] and in assay [14] was “inactive” in each case. The Potency is 15.5 µM (active) in [2]; 21.9 µM (active) in assay [4]; 13.8 µM (active) in [6]; 24.6 µM (active) in assay [8]; 61.7 µM (active) in [13]; 40.5 µM (active) in assay [11].
